The supplement of paper PMC6555819

Legend:
Assay in all cases: PBM binding z-score (relative to random genomic background probes); higher = stronger binding; sequences stand for … in GC…GCGATTGACAGCGTAGAATGAAGG
[1] = system: PPARg:RXRa DBDmut IVT, anti-RXR (DBD mutation: RXRa K156A/R161A, NR concentration 270 nM, RXRa partner concentration 90 nM)
In short: (§1)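 Each nuclear receptor dimer, without ligand, was incubated for 1 h on custom Agilent 4×180K protein-binding microarrays. Binding was detected with antibodies against each partner (one per run), and scanned fluorescence was regression-normalized. The binding z-scores are referenced to random human genomic background probes.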

[2] = system: PPARg:RXRa IVT, anti-PPARg (NR concentration 270 nM, RXRa partner concentration 90 nM)
In short: as §1

[3] = system: PPARg DBDmut IVT, anti-PPARg (DBD mutation: PPARg1 K132A/R137A, NR concentration 270 nM)
In short: as §1

[4] = system: PPARg homodimer (NR concentration 180 nM)
In short: as §1

[5] = system: PXR:RXRa (NR concentration 270 nM, RXRa partner concentration 90 nM)
In short: as §1

[6] = system: PXR homodimer (NR concentration 270 nM)
In short: as §1

[7] = system: RARa:RXR (NR concentration 270 nM, RXRa partner concentration 90 nM)
In short: as §1

[8] = system: RARa homodimer (NR concentration 270 nM)
In short: as §1

[9] = system: RARb:RXRa (NR concentration 270 nM, RXRa partner concentration 90 nM)
In short: as §1

[10] = system: RARb homodimer (NR concentration 270 nM)
In short: as §1

[11] = system: RARg:RXRa (NR concentration 270 nM, RXRa partner concentration 90 nM)
In short: as §1

[12] = system: RARg homodimer (NR concentration 270 nM)
In short: as §1

[13] = system: RXRa DBDmut IVT, anti-RXR (DBD mutation: RXRa K156A/R161A, NR concentration 90 nM)
In short: as §1

[14] = system: RXRa homodimer (NR concentration 180 nM)
In short: as §1

[15] = system: THRa:RXRa (NR concentration 90 nM, RXRa partner concentration 90 nM)
In short: as §1

[16] = system: THRa homodimer (NR concentration 90 nM)
In short: as §1

[17] = system: VDR:RXRa (NR concentration 270 nM, RXRa partner concentration 90 nM)
In short: as §1

[18] = system: VDR homodimer (NR concentration 270 nM)
In short: as §1

| Sequence | PBM binding z-score [1] | PBM binding z-score [2] | PBM binding z-score [3] | PBM binding z-score [4] | PBM binding z-score [5] | PBM binding z-score [6] | PBM binding z-score [7] | PBM binding z-score [8] | PBM binding z-score [9] | PBM binding z-score [10] | PBM binding z-score [11] | PBM binding z-score [12] | PBM binding z-score [13] | PBM binding z-score [14] | PBM binding z-score [15] | PBM binding z-score [16] | PBM binding z-score [17] | PBM binding z-score [18] |
| --- | --- | --- | --- | --- | --- | --- | --- | --- | --- | --- | --- | --- | --- | --- | --- | --- | --- | --- |
| CGGACTAGGTCACCAGGACAGTGAAGAGGTTGGA | 7.92 | 8.27 | 0.234 | 1.95 | 1.24 | -0.197 | 2.09 | -0.221 | 4.15 | 3.18 | 4.13 | 5.61 | 1 | 3.39 | 3.14 | 2.14 | 1.54 | 0.337 |
| CGAACTAGGTCAAAGGACGGTGAAAGGCGACGTA | 7.71 | 8.31 | 2.26 | 1.81 | 0.75 | -0.279 | 2.05 | 0.114 | 3.76 | 2.59 | 3.97 | 4.3 | 1.49 | 2.68 | 2.3 | -0.112 |  | -0.106 |
| CGAACTAGGTCAACAGGACAGTGAAGAGGTTGGA | 8.18 | 8.23 | 0.713 | 1.93 | 1.28 | 0.261 | 2.27 | 0.467 | 4.23 | 3.39 | 4.36 | 5.29 | 1.54 | 3.09 | 2.81 | 0.737 | 1.53 | 0.504 |
| CGAACTAGGTCACCAAGACAGTGAAGAGGTTGGA | 7.83 | 8.54 | 0.905 | 1.16 | 1.14 | -0.2 | 1.99 | 0.703 | 4.07 | 3.11 | 4.04 | 4.97 | 1.29 | 3.06 | 2.74 | 1.28 |  | 0.496 |
| CGAACTAGGTCAAATGACAGTGAAAGGCGACGTA | 7.89 | 8.48 | 2.82 | 2.37 | 1.34 | 0.00572 | 2.23 | 0.892 | 4.02 | 2.7 | 4.37 | 4.97 | 2.03 | 3.11 | 2.6 | 0.29 |  | 0.337 |
| CGAACTAGGTCACCAGGACTGTGAAGAGGTTGGA | 8.46 | 8.71 | 1.86 | 3.94 | 1.55 | -0.354 | 2.79 | 0.25 | 4.27 | 3.39 | 4.54 | 5.16 | 1.46 | 3.6 | 3.24 | 1.3 |  | 0.447 |
| CGAACTTGGTCAAAGGACAGTGAAAGGCGACGTA | 0.58 | 1.75 | -0.436 | 0.499 | -0.152 | -0.326 | 0.232 | -0.498 | 1.83 | 1.3 | 1.24 | 1.69 | -0.0652 | 0.736 | 0.657 | -0.391 | -0.101 | -0.0452 |
| CAAACTAGGTCACCAGGACAGTGAAGAGGTTGGA | 8.41 | 8.88 | 1.44 | 2.71 | 1.87 | 0.166 | 2.97 | 0.827 | 4.28 | 3.44 | 4.56 | 5.51 | 1.54 | 3.75 | 3.77 | 2 | 2.3 | 1.03 |
| ATATGTTGGTTAGGGTCATTCAGAAAGTAGGGAA | 1.44 | 2.45 | 1.7 | 3.53 | 4.44 | 2.69 | 4.96 | 2.67 | 3.2 | 3.19 | 3.79 | 2.71 | 2.64 | 5.05 | 4.08 | 3.71 | 4.37 | 4.01 |
| ATATGTAGGTTAGGGTCATTCACAAAGTAGGGAA | 6.56 | 6.82 | 1.75 | 2.3 | 4.57 | 2.17 | 4.83 | 2.07 | 3.49 | 3.69 | 3.98 | 3.1 | 2.7 | 5.07 | 4.38 | 2.96 | 4.61 | 3.86 |
| ATATGGAGGTTAGGGTCATTCAGAAAGTAGGGAA | 2.21 | 3.8 | 1.73 | 2.92 | 4.32 | 2.35 | 4.55 | 2.05 | 3.93 | 3.98 | 4.17 | 2.98 | 2.42 | 5.24 | 4.27 | 3.55 | 4.64 | 3.4 |
| CGAACTAGTTCAAAGGACAGTGAAAGGCGACGTA | 0.0129 | 0.499 | -0.185 | 0.158 | 0.27 | 0.322 | 0.253 | 0.148 | 1.91 | 1.43 | 1.25 | 1.73 | 2.02 | 0.848 | 0.426 | -0.6 | 0.0501 | 0.808 |
| CGAACTAGGTCCAAGGACAGTGAAAGGCGACGTA | 0.968 | 1.2 | -0.593 | -0.32 | -0.326 | -0.337 | -0.0342 | -0.625 | 0.398 | 0.38 | 0.00598 | 0.386 | 0.946 | 0.00981 | 1.39 | 0.672 | -0.332 | -0.041 |
| CGAACTAGGTCACCAGGTCAGTGAAGAGGTTGGA | 8.35 | 8.61 | 0.92 | 2.94 | 3.16 | 0.301 | 4.36 | 1.02 | 4.61 | 4.64 | 5.69 | 6.17 | 1.7 | 4.83 | 3.89 | 2.72 |  | 1.52 |
| CGAACTCGGTCACCAGGACAGTGAAGAGGTTGGA | 4.23 | 3.87 | -0.647 | 0.233 | 0.0316 | -0.302 | 0.493 | -0.227 | 2.69 | 1.97 | 2.47 | 3.48 | 0.319 | 1.01 | 1.86 | 0.326 |  | 0.21 |
| CGAACAAGGTCAAAGGACAGTGAAAGGCGACGTA | 3.85 | 5.39 | 1.79 | 2.54 | 4 | 0.956 | 4.62 | 0.893 | 4.98 | 3.95 | 5.92 | 5.92 | 3.59 | 5.76 | 3.57 | 1.54 | 3.93 | 2.26 |
| CGAACTAGGTCACCAGGACAGTGAAGAGGTTGGA | 8.47 | 8.79 | 4.55 | 2.24 | 1.37 | 0.0754 | 2.76 | 0.232 | 4.14 | 3.32 | 4.52 | 5.42 | 1.45 | 3.39 | 3.28 | 1.95 |  | 0.49 |
| ATATGTAGGTTATGGTCATTCAGAAAGTAGGGAA | 6.83 | 6.63 | 2 | 1.64 | 0.998 | 0.449 | 1.17 | 1.24 | 1.4 | 1.22 | 1.16 | 1.22 | 0.958 | 1.32 | 1.05 | 0.5 | 0.871 | 0.656 |
| ATATGTAGGTGAGGGTCATTCAGAAAGTAGGGAA | 7.49 | 7.69 | 2.2 | 2.51 | 3.02 | 1.81 | 3.81 | 2 | 2.97 | 3.13 | 3.24 | 3.06 | 1.67 | 3.67 | 2.56 | 1.31 | 3.42 | 2.76 |
| CGAACTAGGTCACCAGGACAGTGAGGAGGTTGGA | 8.37 | 8.24 | -0.39 | 1.56 | 0.988 | -0.539 | 1.93 | 0.16 | 4.16 | 3.41 | 4.5 | 5.36 | 1.05 | 3.49 | 3.34 | 1.7 | 1.83 | 0.667 |
| CGAACTAGGTCAAAGGATAGTGAAAGGCGACGTA | 8.11 | 8.26 | 0.867 | 1.36 | 1 | -0.152 | 1.9 | 0.167 | 3.62 | 2.35 | 3.47 | 4.16 | 1.28 | 2.85 | 2.22 | 0.17 |  | 0.124 |
| ATATGTAGGTTACGGTCATTCAGAAAGTAGGGAA | 7.69 | 8.18 | 1.83 | 2.04 | 0.971 | 0.516 | 1.47 | 0.836 | 2.89 | 2.42 | 2.34 | 2.47 | 0.852 | 1.64 | 2.08 | 0.831 | 1.54 | 0.93 |
| ATATGTACGTTAGGGTCATTCAGAAAGTAGGGAA | 0.518 | 2.04 | 1.66 | 2.39 | 4.47 | 1.32 | 4.93 | 1.08 | 3.1 | 2.98 | 3.78 | 2.71 | 2.3 | 4.98 | 3.78 | 2.87 |  | 3.98 |
| CGAACTAGGTCTCCAGGACAGTGAAGAGGTTGGA | 4.77 | 4.03 | -0.626 | 0.0186 | -0.409 | -0.39 | -0.238 | -0.356 | 0.216 | -0.111 | -0.0715 | 0.188 | -0.342 | -0.062 | 1.11 | 0.505 |  | -0.34 |
| AGATGTAGGTTAGGGTCATTCAGAAAGTAGGGAA | 5.84 | 6.36 | 2.37 | 3.93 | 4.39 | 3.03 | 5.13 | 3.23 | 3.39 | 3.52 | 3.98 | 3 | 2.56 | 4.81 | 3.92 | 3.4 | 4.32 | 4.44 |
| CGAACTAGGTCACCAGGACGGTGAAGAGGTTGGA | 7.98 | 8.73 | 2.21 | 2.07 | 1.18 | -0.299 | 2.21 | -0.518 | 4.26 | 3.1 | 4.28 | 5.25 | 0.756 | 3.01 | 3.04 | 0.961 | 1.77 | 0.435 |
| CGAACTAGGTAACCAGGACAGTGAAGAGGTTGGA | 6.32 | 5.77 | -0.0996 | 0.22 | -0.312 | 0.0727 | -0.0151 | -0.648 | 0.0285 | 0.378 | 0.0852 | 0.279 | -0.359 | 0.345 | 1.37 | 0.609 | -0.0408 | -0.193 |
